Data reported in PubChem BioAssay.
Calls of active or inactive are those of the source. Unless noted, no rule for the calls is given here.

What was measured:
[1] = anti-His antibody binders, primary screen, artefact control for SMM control protein annotation, biochemical, small-molecule microarray, 635 nm fluorescence (AID 1128); details: anti-His Alexa647 antibody binding, higher = more signal;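 also: score merges feature fluorescence with signal-to-noise for each printed compound spot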
[2] = system: Human papillomavirus type 1a E7 protein (residues 1-88); assay: HPV1a E7 small-molecule binders, primary screen, biochemical, small-molecule microarray, residues 1-88, 635 nm (AID 1129); details: small-molecule microarray binding, fluorescence 635 nm; higher = more signal
[3] = target: Focal adhesion kinase 1 (Homo sapiens) (UniProt Q05397); assay: small-molecule microarray binders of FAK, primary screen, biochemical, 635/667 nm fluorescence, BSA, DTT (AID 1130); details: PTK2 binding, 635 nm fluorescence, higher = more signal;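 also: composite of spot emission at 667 nm and signal to noise over triplicate slides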
Focal adhesion kinase 1 (Homo sapiens), sequence (Q05397 whole entry, looked up): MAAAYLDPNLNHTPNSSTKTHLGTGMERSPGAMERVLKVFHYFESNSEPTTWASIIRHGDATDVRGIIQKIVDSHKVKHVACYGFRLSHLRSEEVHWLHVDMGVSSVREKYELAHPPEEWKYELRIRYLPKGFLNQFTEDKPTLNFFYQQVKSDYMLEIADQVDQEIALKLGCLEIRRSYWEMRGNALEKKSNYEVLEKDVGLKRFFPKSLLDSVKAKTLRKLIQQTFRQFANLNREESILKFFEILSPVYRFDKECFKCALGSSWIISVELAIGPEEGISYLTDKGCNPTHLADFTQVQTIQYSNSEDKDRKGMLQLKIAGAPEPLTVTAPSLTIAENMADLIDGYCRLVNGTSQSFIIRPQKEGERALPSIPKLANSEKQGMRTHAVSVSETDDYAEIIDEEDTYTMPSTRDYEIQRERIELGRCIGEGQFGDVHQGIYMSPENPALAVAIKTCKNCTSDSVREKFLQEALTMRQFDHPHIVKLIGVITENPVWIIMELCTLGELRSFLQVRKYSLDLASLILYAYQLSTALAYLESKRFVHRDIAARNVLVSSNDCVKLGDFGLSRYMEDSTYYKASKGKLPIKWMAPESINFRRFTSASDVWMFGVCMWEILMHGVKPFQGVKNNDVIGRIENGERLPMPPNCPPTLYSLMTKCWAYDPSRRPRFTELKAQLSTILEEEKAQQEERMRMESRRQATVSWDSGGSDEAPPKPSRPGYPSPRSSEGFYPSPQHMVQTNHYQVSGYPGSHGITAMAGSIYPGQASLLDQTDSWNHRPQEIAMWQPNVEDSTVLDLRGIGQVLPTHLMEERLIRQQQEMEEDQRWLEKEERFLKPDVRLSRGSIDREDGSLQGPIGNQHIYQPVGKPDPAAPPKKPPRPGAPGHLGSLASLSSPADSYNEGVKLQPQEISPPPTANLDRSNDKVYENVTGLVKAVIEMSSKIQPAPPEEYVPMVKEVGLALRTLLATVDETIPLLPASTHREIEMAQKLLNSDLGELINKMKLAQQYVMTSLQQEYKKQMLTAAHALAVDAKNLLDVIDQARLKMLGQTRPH

[4] = system: Fibrinogen (Alexa647-labelled); assay: fibrinogen binders on compound microarrays, profiling panel, artefact control for SMM control-protein annotation, biochemical, small-molecule microarray, 635/667 nm fluorescence (AID 1131); details: fibrinogen-A647 binding fluorescence, higher = more signal;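 also: z-score merges 667 nm fluorescence with per-spot signal-to-noise over triplicate slides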
[5] = target: Follistatin (Homo sapiens) (UniProt P19883); assay: follistatin binders on small-molecule microarrays, primary screen, biochemical, small-molecule microarray, 635/667 nm fluorescence (AID 1132); details: FST binding, 635 nm fluorescence, higher = more signal
Follistatin (Homo sapiens), sequence (P19883 whole entry, looked up): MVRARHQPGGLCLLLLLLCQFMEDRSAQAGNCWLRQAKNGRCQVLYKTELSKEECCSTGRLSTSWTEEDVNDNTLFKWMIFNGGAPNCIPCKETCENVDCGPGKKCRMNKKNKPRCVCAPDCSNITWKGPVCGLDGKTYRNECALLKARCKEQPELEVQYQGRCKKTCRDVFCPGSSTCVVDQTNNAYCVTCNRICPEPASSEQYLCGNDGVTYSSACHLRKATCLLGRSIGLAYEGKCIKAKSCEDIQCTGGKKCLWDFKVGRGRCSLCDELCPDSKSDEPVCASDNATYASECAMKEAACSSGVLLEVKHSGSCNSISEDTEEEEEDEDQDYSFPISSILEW

[6] = target: Fibroblast growth factor 2 (Homo sapiens) (UniProt P09038); assay: FGF2 binders on small-molecule microarrays, primary screen, biochemical, small-molecule microarray, 635/667 nm fluorescence (AID 1133); details: small-molecule microarray binding, FGF2, fluorescence 635/667; higher = more signal
Fibroblast growth factor 2 (Homo sapiens), sequence (P09038 whole entry, looked up): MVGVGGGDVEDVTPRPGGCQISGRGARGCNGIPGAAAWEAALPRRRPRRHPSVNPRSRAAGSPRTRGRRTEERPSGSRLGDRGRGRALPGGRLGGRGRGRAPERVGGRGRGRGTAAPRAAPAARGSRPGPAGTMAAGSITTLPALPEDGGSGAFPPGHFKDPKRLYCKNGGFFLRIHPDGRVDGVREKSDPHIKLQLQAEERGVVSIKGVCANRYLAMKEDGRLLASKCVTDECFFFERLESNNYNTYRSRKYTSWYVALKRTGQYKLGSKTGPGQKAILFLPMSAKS

[7] = mitochondrial membrane potential change in A549 cells, profiling panel, cell-based, JC-1 fluorescence, basal, 24 h, 100 nL (AID 1138); details: higher = more signal;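 also: A549 lung adenocarcinoma cells under basal conditions with no added stimulus; test concentration not given here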
Lefty1 = Lefty1 binders on small-molecule microarrays, primary screen, biochemical, small-molecule microarray, 635/667 nm fluorescence (AID 1139); details: small-molecule microarray binding, fluorescence 635/667; higher = more signal
[8] = system: wheat germ agglutinin (Triticum aestivum), Alexa647-labelled; assay: wheat germ agglutinin binders on compound microarrays, profiling panel, artefact control for SMM control-protein annotation, biochemical, small-molecule microarray, 635/667 nm fluorescence (AID 1140); details: WGA-A647 binding, 635 nm fluorescence, higher = more signal;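 also: score merges 667 nm feature emission with signal to noise over triplicate slides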
[9] = target: Luciferin 4-monooxygenase (Photinus pyralis) (UniProt P08659); assay: firefly luciferase enzyme inhibitors, primary screen, biochemical, luminescence, purified enzyme, 2006 set (AID 1141); details: SteadyGlo luminescence, 30 min, higher = more signal, called active from +8 up or from −8 down;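 also: cell-free assay with purified firefly luciferase at 100 ng per well in PBS; test concentration not given here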
Luciferin 4-monooxygenase (Photinus pyralis), sequence (P08659 whole entry, looked up): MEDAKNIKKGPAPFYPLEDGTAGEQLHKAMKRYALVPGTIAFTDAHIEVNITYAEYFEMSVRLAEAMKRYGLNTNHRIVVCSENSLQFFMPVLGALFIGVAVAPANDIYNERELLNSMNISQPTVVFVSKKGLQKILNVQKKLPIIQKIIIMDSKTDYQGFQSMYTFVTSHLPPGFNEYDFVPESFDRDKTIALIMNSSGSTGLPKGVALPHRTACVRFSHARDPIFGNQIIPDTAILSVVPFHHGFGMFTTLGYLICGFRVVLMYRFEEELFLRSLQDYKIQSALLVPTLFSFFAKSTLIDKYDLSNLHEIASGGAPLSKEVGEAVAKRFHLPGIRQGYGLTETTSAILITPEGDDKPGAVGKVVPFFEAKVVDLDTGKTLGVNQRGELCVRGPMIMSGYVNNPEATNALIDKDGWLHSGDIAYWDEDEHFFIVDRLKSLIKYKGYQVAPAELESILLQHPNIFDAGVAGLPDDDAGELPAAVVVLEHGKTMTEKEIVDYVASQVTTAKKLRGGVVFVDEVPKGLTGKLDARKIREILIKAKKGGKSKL

[10] = system: Wnt5a (protein binding on small-molecule microarray); assay: Wnt5a binders on small-molecule microarray, primary screen, biophysical, 635/667 nm fluorescence (AID 1142); details: 635 nm fluorescence, higher = more signal;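 also: fluorescence read at 667 nm with signal to noise per printed feature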
[11] = cell viability in Huh7 cells, primary screen, cytotoxicity control for HCV replication inhibitor project, CellTiter-Glo luminescence, basal, 48 h (AID 1143); details: Huh7 HCV replicon, higher = more signal, called active from +8 up or from −8 down;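 also: Huh7 hepatoma cells carrying a hepatitis C replication reporter with no stimulus; test concentration not given here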
[12] = P. aeruginosa biofilm formation inhibitors, primary screen, PAO1 strain, BacTiter-Glo luminescence, LB-PBS (AID 1144); details: 12 h, higher = more signal
[13] = CREB reporter modulators without forskolin, primary screen, cell-based, PC12, CRE-LacZ reporter, unstimulated (AID 1145); details: no forskolin, luminescence, 4.5 h, higher = more signal, called active from +8 up or from −8 down
[14] = CREB reporter modulators under forskolin, primary screen, cell-based, PC12, CRE-LacZ reporter, forskolin-stimulated (AID 1146); details: luminescence, 4.5 h, higher = more signal, called active from +8 up or from −8 down;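 also: PC12 cells with 6xCRE LacZ reporter stimulated by forskolin 10 µM; beta-galactosidase reporter signal reflecting CREB driven transcription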
[15] = target: Streptavidin (Streptomyces avidinii) (UniProt P22629); assay: streptavidin binders on small-molecule microarray, primary screen, artefact control for SMM compound annotation, biophysical, 635/667 nm fluorescence (AID 1147); details: streptavidin binding, higher = more signal;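 also: signal reflects streptavidin binding to arrayed compounds as a control protein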
Streptavidin (Streptomyces avidinii), sequence (P22629 whole entry, looked up): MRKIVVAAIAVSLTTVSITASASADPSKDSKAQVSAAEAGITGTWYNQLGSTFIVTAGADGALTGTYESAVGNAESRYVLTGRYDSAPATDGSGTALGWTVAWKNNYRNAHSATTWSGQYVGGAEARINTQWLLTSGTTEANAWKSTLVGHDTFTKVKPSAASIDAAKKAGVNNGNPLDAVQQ

[16] = small-molecule binders of probe aInhba, primary screen, biochemical, small-molecule microarray, 635/667 nm fluorescence (AID 1148); details: higher = more signal;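 also: score merges 667nm spot fluorescence with signal-to-noise for antibody binding to printed compounds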
Torsin-1A (Homo sapiens) [17] = target: Torsin-1A (Homo sapiens) (UniProt O14656); assay: torsin A binders from cell lysate, primary screen, small-molecule microarray, wild-type, 635/667 nm (AID 1149); details: COS7 hTOR1A-WT lysate, 635 nm fluorescence, higher = more signal
Torsin-1A (Homo sapiens), sequence (O14656 whole entry, looked up): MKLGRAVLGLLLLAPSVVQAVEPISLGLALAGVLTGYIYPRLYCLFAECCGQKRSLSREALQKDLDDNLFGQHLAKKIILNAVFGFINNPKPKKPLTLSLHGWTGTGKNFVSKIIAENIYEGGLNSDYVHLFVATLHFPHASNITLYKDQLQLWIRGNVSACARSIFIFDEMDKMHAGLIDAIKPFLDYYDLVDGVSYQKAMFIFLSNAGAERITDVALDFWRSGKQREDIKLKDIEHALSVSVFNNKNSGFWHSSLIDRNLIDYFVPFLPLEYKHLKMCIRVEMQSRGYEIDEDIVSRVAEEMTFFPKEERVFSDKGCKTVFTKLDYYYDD

Torsin-1A (Homo sapiens) [18] = target: Torsin-1A (Homo sapiens) (UniProt O14656); assay: small-molecule binders of mutant TOR1A in lysate, primary screen, cell lysate, small-molecule microarray, COS7 lysate, 635/667 nm fluorescence (AID 1150); details: COS7 hTOR1A mutant lysate, 635 nm fluorescence, higher = more signal;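 also: score pools 667 nm emission and signal to noise measuring lysate protein binding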
[19] = system: Sonic hedgehog protein (Shh); assay: small-molecule binders of Shh protein, primary screen, biochemical, small-molecule microarray, 635/667 nm fluorescence (AID 1151); details: small-molecule microarray binding, 635 nm fluorescence; higher = more signal;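 also: Shh protein binding to compounds spotted on small-molecule microarray slides; score combines spot fluorescence intensity with signal-to-noise across triplicate slides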

SMILES | composite z-score [1] | composite z-score [2] | composite z-score [3] | composite z-score [4] | composite z-score [5] | composite z-score [6] | z-score [7] | composite z-score (Lefty1) | composite z-score [8] | z-score [9] | composite z-score [10] | z-score [11] | z-score [12] | z-score [13] | z-score [14] | composite z-score [15] | composite z-score [16] | composite z-score (Torsin-1A (Homo sapiens) [17]) | composite z-score (Torsin-1A (Homo sapiens) [18]) | composite z-score [19]
NC(N)=NCc1cn(CCc2c[nH]c3ccccc23)nn1 | 2 | 0.599 | 0.0313 | 0.367 | 0.832 | 1.07 | 0.0134 | 1.05 | 0.0932 | -0.813 (inactive) | 0.131 | -0.343 (inactive) | 0.845 (inactive) | -0.0989 (inactive) | 0.0771 (inactive) | 0.294 | 0.0275 | 0.607 | 0.734 | 1.54
C=C(C(=O)CC[C@H](OC(=O)c1cccnc1)c1ccc(CO)o1)C(C)C | -0.109 | 1.09 | -0.22 | 0.88 | 0.886 | 0.962 | -0.559 | 1.04 | 0.884 | -1.55 (inactive) | 0.159 | 0.3 (inactive) | 0.232 (inactive) | 0.48 (inactive) | 1.17 (inactive) | 0.441 | 0.228 | 0.684 | 0.449 | 1.79
C=C(COC)/C(=C/C[C@@H](OC(=O)c1ccncc1)c1cccc(OCCO)c1)c1cnc2ccccc2c1 | 2.26 | 1.17 | 0.191 | 0.922 | 1.48 | 1.68 | 0.746 | 1.64 | 1.55 | -1.68 (inactive) | 0.381 | -8.02 (active) | -0.639 (inactive) | 12.6 (active) | 0.818 (inactive) | 2.64 | 0.248 | 1.16 | 2.74 | 2.3
[N-]=[N+]=Nc1ccccc1C[C@]1(C(=O)NCc2ccccc2)N=C(c2ccc(OCCCO)cc2)O[C@H]1c1ccccc1 | 1.93 | 1.24 | 0.0541 | 0.998 | 1.13 | 0.0124 | 0.482 | 0.0213 | 1.12 | -1.34 (inactive) | 0.307 | -3.03 (inactive) | -0.523 (inactive) | -0.585 (inactive) | 1.15 (inactive) | 1.44 | 0.192 | 0.403 | 0.687 | -0.312
CC1CC/C=C\[C@H]2OC34C=CCN(c5ccc6ccccc6c5)C(=O)[C@H]3N(C(CO)C(C)C)C(=O)[C@@H]4C2C(=O)O1 (stereo not given in full) | 1.22 | 0.29 | 1.33 | -1.01 | 0.136 | -0.282 | 0.254 | 0.0964 | 1.08 | -0.776 (inactive) | -0.257 | -0.0047 (inactive) | 1.27 (inactive) | -0.0939 (inactive) | -0.714 (inactive) | -0.217 | 0.0028 | -1.06 | -0.477 | 0.485
COC(=O)[C@@]1(Cc2ccc(OC)cc2)[C@H]2c3cc(C(=O)N(C)C)n(CCc4c[nH]c5ccc(O)cc45)c3C[C@H]2CN1C(=O)c1ccccc1 | 0.548 | 1.21 | 1.36 | 0.979 | 1.01 | -0.218 | 0.74 | -0.737 | 1.28 | 1.18 (inactive) | 0.292 | -2.69 (inactive) | 0.255 (inactive) | 0.383 (inactive) | -0.292 (inactive) | 1.65 | 0.765 | 0.0612 | 0.263 | -0.428
CC(C)(C)OC(=O)CC[C@@]1(C(=O)O)N=C(c2ccc(OCCCO)cc2)O[C@@H]1c1ccccc1 | 1.52 | 0.716 | -0.219 | 0.506 | 0.0761 | -0.228 | -0.161 | -0.643 | -0.0131 | 0.383 (inactive) | -0.181 | -0.97 (inactive) | -0.335 (inactive) | -0.94 (inactive) | -0.374 (inactive) | 0.0425 | 0.0154 | 0.961 | 0.694 | -0.736
Cc1c(NC(=O)/C(C#N)=C/C=C/c2ccc(N(C)C)cc2)c(=O)n(-c2ccccc2)n1C | 1.61 | 1.18 | 0.0505 | 0.449 | 0.763 | 0.492 | 1.43 | 0.517 | 1.04 | -3.99 (inactive) | 0.48 | -0.853 (inactive) | 2.09 (inactive) | 0.595 (inactive) | -1.4 (inactive) | 0.96 | 0.264 | 0.314 | 0.288 | 0.259
COCCCNC(=O)[C@@]1(Sc2ccc(C)cc2)CC(=O)N(Cc2cc(C(F)(F)F)cc(C(F)(F)F)c2)[C@@H]1c1ccc(CO)cc1 | 1.79 | 0.566 | 0.813 | 0.248 | 1.06 | 0.686 | 0.727 | 1.25 | -0.271 | -0.363 (inactive) | 0.0054 | -0.418 (inactive) | 0.126 (inactive) | 0.506 (inactive) | -1.15 (inactive) | 0.072 | 0.0111 | 1.27 | 0.389 | 1.68
CCOC(=O)C[C@H]1[C@H](OC(=O)c2ccccc2-c2ccccc2)[C@@H](NC(=O)c2ccc3ccccc3n2)c2cc(OCCCO)ccc2N1C(=O)c1ccc2ccccc2n1 | 1.22 | 0.374 | 0.281 | 0.74 | 0.474 | 0.202 | 0.481 | 0.659 | 0.0363 | 0.761 (inactive) | 0.191 | -0.688 (inactive) | -1.37 (inactive) | 1.22 (inactive) | 0.305 (inactive) | 1.07 | -0.117 | -0.137 | -0.184 | 0.389
